Entries with a potency or affinity are not part of this list. Calls of active or inactive are those of the source. No rule for the calls is given here.
Test: Dd2 malaria parasite growth inhibition potency – SYBR Green, dry powder samples, dose response (AID 1159566)

Row | SMILES | outcome
1 | C[C@@H]1CN([C@H](C)CO)C(=O)c2cccc(NC(=O)c3ccc(-c4nccs4)cc3)c2O[C@H]1CN(C)Cc1ccc(C(F)(F)F)cc1 | inactive
2 | Cc1ccccc1-c1ccccc1[C@H]1[C@@H](C#N)N(C(=O)c2ccccc2)[C@@H]1CO | inactive
3 | COc1cccc(C#Cc2ccc([C@H]3[C@@H](CO)N(C(=O)c4ccccn4)[C@H]3C#N)cc2)c1 | inactive
4 | O=C(NC[C@@H]1CC[C@H]2[C@H](CN2Cc2cc(-c3ccccc3)on2)O1)c1ccc2c(c1)OCO2 | inactive
5 | COc1ccc(S(=O)(=O)Nc2ccc3c(c2)CC(=O)N([C@@H](C)CO)C[C@H](C)[C@H](CN(C)S(=O)(=O)c2ccc(OC)cc2)O3)cc1 | inactive

Reference: PubChem BioAssay AID1159566 (Broad Institute, 2015)
